Results: PubChem BioAssay (EPA / NIEHS)
Records with an inconclusive call do not appear. Calls of active or inactive are those of the source. The calls were made as follows, unless noted: active = hit-call score of the fitted dose curve at least 0.9, where 1 is the maximum; inconclusive = response in the unintended direction; inactive = score below 0.9.

Legend:
[1] = target: Retinoic acid receptor RXR-alpha (Homo sapiens) (UniProt P19793); assay: ATG_RXRa_TRANS: Attagene TRANS-FACTORIAL HepG2 Assay for human Retinoid X Receptor alpha (RXRa) (AID 2283012)
In short: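 HepG2 cells transiently transfected with multiplexed GAL4-UAS reporter units and chimeric NR-GAL4 fusions, dosed 24 h. Reporter mRNA measured by RT-PCR, FAM labelling, HpaI digestion and capillary electrophoresis; gain-of-signal fitted relative to DMSO baseline.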

[2] = target: human Thyroid Receptor alpha (THRa1), THRA (gene 7067) (UniProt P10827); assay: ATG_THRa1_TRANS: Attagene TRANS-FACTORIAL HepG2 Assay for human Thyroid Receptor alpha (THRa1) (AID 2283014)
In short: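 Measured here is mRNA from a GAL4-UAS reporter in transfected HepG2 cells carrying a Gal4-fused receptor, 24 h post-dose. DMSO served as negative control and baseline.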

[3] = target: human Retinoid X Receptor beta (RXRb), RXRB (gene 6257) (UniProt P28702); assay: ATG_RXRb_TRANS: Attagene TRANS-FACTORIAL HepG2 Assay for human Retinoid X Receptor beta (RXRb) (AID 2283013)
In short: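 HepG2 cells transiently transfected with multiplexed reporter units driven by GAL4-UAS and exogenous chimeric NR-Gal4 proteins; treated 24 h. Reporter mRNA measured by RT-PCR, 6-FAM labelling and capillary electrophoresis; gain-of-signal fitted versus DMSO baseline.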

[4] = read-out: E-selectin (Homo sapiens) (UniProt P16581); assay: BSK_3C_Eselectin: BioMAP Diversity Plus: 3C Assay for Eselectin Biomarker Activity (AID 2283015; active = hit-call score of the fitted dose curve at least 0.9, where 1 is the maximum; inactive = score below 0.9;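 also: cell surface E-selectin protein quantified by ELISA 24 h after dosing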); details: primary human endothelial cells (HUVEC); actives raise or lower the signal
In short: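 Endpoint derived by bidirectional fitting against DMSO vehicle; signal is ELISA-detected E-selectin from primary HUVEC at 24 h post-dosing, with parallel SRB staining (0.1% SRB, 560 nm) flagging cytotoxicity.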

[5] = read-out: Interleukin-1 alpha (IL1a), IL1A (gene 3552); assay: BSK_BE3C_IL1a: BioMAP Diversity Plus: BE3C Assay for Interleukin-1 alpha (IL1a) Biomarker Activity (AID 2283016; active = hit-call score of the fitted dose curve at least 0.9, where 1 is the maximum; inactive = score below 0.9); details: primary human bronchial epithelial cells; actives raise or lower the signal
In short: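 Human primary bronchial epithelial cells (BE3C system) were dosed with compound and IL-1a measured by ELISA 24 h later. Activity was fitted bidirectionally against DMSO baseline; cytotoxicity was tracked in parallel cultures by SRB total-protein staining.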

[6] = read-out: Monocyte Chemoattractant Protein-1 (MCP1), CCL2 (gene 6347); assay: BSK_3C_MCP1: BioMAP Diversity Plus: 3C Assay for Monocyte Chemoattractant Protein-1 (MCP1) Biomarker Activity (AID 2283017; active = hit-call score of the fitted dose curve at least 0.9, where 1 is the maximum; inactive = score below 0.9); details: primary human endothelial cells (HUVEC); actives raise or lower the signal
In short: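 Using human vascular primary endothelium, researchers measured MCP-1 by ELISA 24 h after treatment, with DMSO serving as negative control for bidirectional fitting.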

[7] = read-out: Human Leukocyte Antigen - DR isotype (HLADR), HLA-DRA (gene 3122); assay: BSK_3C_HLADR: BioMAP Diversity Plus: 3C Assay for Human Leukocyte Antigen - DR isotype (HLADR) Biomarker Activity (AID 2283019; active = hit-call score of the fitted dose curve at least 0.9, where 1 is the maximum; inactive = score below 0.9;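 also: ELISA of cell-surface HLA-DR on HUVEC 24 h after dosing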); details: primary human endothelial cells (HUVEC); actives raise or lower the signal
In short: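 Compound added to primary HUVEC cultures, 24 h incubation, then HLA-DR determined by ELISA; endpoint derived by bidirectional fitting relative to DMSO negative control.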

[8] = read-out: Interleukin-8 (IL8), CXCL8 (gene 3576); assay: BSK_3C_IL8: BioMAP Diversity Plus: 3C Assay for Interleukin-8 (IL8) Biomarker Activity (AID 2283020; active = hit-call score of the fitted dose curve at least 0.9, where 1 is the maximum; inactive = score below 0.9); details: primary human endothelial cells (HUVEC); actives raise or lower the signal
In short: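 Primary human umbilical vein endothelial cells (3C system) were exposed to test chemical for 24 h, then IL-8 was quantified by ELISA. Responses were fitted bidirectionally against DMSO vehicle as baseline.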

[9] = read-out: Monokine induced gamma interferon (MIG), CXCL9 (gene 4283); assay: BSK_3C_MIG: BioMAP Diversity Plus: 3C Assay for Monokine induced gamma interferon (MIG) Biomarker Activity (AID 2283021; active = hit-call score of the fitted dose curve at least 0.9, where 1 is the maximum; inactive = score below 0.9); details: primary human endothelial cells (HUVEC); actives raise or lower the signal
In short: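 Primary human umbilical vein endothelial cells in the 3C system were exposed to chemical for 24 h, after which MIG was quantified by ELISA. Activity was fitted bidirectionally against DMSO as negative control and baseline.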

Chain of human Thyroid Receptor alpha (THRa1), THRA (gene 7067) (P10827 whole entry, looked up, the tested form may be a part): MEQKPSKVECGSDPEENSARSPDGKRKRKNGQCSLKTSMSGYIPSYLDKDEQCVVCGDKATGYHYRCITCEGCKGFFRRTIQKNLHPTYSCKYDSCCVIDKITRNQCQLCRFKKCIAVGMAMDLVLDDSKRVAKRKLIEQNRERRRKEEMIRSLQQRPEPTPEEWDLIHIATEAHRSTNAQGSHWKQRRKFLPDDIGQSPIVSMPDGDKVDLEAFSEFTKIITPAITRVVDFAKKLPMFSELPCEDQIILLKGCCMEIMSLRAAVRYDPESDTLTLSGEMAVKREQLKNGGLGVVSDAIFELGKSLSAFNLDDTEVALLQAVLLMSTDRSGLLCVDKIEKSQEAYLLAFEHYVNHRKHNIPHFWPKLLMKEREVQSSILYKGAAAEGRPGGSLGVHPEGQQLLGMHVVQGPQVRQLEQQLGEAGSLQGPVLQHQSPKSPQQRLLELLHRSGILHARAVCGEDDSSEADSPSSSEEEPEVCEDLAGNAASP
Chain of human Retinoid X Receptor beta (RXRb), RXRB (gene 6257) (P28702 whole entry, looked up, the tested form may be a part): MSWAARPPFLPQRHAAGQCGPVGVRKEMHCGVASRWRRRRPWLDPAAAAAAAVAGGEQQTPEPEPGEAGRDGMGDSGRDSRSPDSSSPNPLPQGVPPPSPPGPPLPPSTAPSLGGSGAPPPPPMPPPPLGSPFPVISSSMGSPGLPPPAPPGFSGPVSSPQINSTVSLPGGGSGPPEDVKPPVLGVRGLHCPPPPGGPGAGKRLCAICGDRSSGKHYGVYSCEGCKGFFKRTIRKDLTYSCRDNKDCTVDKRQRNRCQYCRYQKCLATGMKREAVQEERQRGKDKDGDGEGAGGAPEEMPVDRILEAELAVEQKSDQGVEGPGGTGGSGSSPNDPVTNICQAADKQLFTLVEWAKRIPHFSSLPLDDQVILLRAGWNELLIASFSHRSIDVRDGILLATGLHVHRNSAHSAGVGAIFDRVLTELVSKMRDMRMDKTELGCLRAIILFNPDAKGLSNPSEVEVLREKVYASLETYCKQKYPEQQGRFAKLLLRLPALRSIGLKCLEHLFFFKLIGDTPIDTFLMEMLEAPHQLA
Chain of Retinoic acid receptor RXR-alpha (Homo sapiens) (P19793 whole entry, looked up, the tested form may be a part): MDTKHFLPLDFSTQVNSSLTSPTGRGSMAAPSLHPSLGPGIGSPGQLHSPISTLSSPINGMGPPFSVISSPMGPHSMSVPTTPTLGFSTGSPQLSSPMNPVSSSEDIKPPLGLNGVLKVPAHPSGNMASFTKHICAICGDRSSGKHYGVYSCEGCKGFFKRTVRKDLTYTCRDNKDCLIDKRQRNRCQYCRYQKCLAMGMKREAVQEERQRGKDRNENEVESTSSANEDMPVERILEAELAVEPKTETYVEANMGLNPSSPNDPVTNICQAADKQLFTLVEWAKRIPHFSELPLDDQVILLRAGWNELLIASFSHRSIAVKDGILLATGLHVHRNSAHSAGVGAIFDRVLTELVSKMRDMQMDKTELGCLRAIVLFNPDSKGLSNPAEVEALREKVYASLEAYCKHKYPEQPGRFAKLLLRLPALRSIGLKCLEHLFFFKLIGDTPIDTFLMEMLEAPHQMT
Chain of E-selectin (Homo sapiens) (P16581 whole entry, looked up): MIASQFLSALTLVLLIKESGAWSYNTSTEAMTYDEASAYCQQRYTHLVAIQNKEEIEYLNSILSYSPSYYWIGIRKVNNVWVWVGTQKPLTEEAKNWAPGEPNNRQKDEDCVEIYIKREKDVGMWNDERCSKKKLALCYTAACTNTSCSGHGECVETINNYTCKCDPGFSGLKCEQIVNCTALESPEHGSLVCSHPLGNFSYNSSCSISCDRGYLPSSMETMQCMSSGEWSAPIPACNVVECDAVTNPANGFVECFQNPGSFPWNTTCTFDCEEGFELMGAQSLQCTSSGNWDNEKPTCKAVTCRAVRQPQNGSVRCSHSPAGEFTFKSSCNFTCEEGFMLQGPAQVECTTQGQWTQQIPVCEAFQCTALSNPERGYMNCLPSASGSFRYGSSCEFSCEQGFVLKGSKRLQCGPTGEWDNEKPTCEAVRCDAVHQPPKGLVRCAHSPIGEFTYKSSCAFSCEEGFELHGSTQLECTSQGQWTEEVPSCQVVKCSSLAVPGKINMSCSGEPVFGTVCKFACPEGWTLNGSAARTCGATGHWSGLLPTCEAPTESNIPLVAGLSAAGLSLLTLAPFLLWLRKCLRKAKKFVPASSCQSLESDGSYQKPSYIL

`CC(C)[C@H](C(=O)OC(C#N)c1cccc(Oc2ccccc2)c1)c1ccc(OC(F)F)cc1` (stereo partly specified) was tested, and the outcome [1] was “inactive” and the outcome [2] was “inactive”.

With `O=S(=O)(Oc1ccc(Cl)cc1)c1ccc(Cl)cc1` the outcome [1] was “inactive” and the outcome [2] was “inactive”.

`O=NN1CCOCC1` was tested, and the outcome [1] was “inactive” and the outcome [2] was “inactive”.

`C=CC(=O)OCC(COC(=O)C=C)(COC(=O)C=C)COC(=O)C=C` was tested, and the AC50 [3] was 100 µM (active) and the outcome [2] was “inactive”.

With `CN(C)c1ccc(N=O)cc1` the outcome [3] was “inactive” and the outcome [2] was “inactive”.

With `CC(C)(C#N)N=NC(C)(C)C#N` the outcome [3] was “inactive”.

`CN(N=O)C(N)=O` was tested, and the outcome [3] was “inactive” and the outcome [2] was “inactive”.

For `CCCSP(=S)(OCC)Oc1ccc(SC)cc1` (stereo unspecified), the outcome [3] was “inactive”.

For `N#Cc1ccccc1Cl`, the outcome [3] was “inactive”.

In the case of `O=C(O)COc1cc(Cl)c(Cl)cc1Cl`, the outcome [3] is reported as “inactive”, the outcome [2] is reported as “inactive” and the outcome [4] is reported as “inactive”. The outcome [5] was “inactive”, the outcome [6] was “inactive” and the outcome [7] was “inactive”. For the same compound, the outcome [8] was “inactive” and the outcome [9] was “inactive”.

`COc1ccc([N+](=O)[O-])cc1O` was tested, and the outcome [3] was “inactive” and the outcome [2] was “inactive”.

With `CCNc1nc(NCC)nc(SC)n1` the outcome [3] was “inactive” and the outcome [2] was “inactive”.

With `CNC(=O)O/N=C/C(C)(C)S(C)(=O)=O` the outcome [3] was “inactive” and the outcome [2] was “inactive”.

`C=CCN=C=S` was tested, and the outcome [3] was “inactive” and the outcome [2] was “inactive”.
